{"source": "PubChem BioAssay AID540256", "about": "(National Center for Advancing Translational Sciences (NCATS), 2011)", "note": "Screen size: about 300,000 compounds; about 3,700 (1.2%) were called active. Not shown: some 20% with an inconclusive outcome. Calls follow the shape of the full dose curve; tested in HEK293 cells. What follows is part of a selection rich in actives, with near analogues and random picks from the rest. Entries that show only a call come without a potency. Potency is read from the fitted curve at half-maximal effect."}
{"test": "qHTS for Inhibitors of binding or entry into cells for Lassa Virus; also: nearly all actives have a fitted effect of over 50% in size", "conditions": "Lassa virus pseudotype entry inhibition, cell reporter; series mostly up to 37.9 µM"}
{"smiles": "CN(C)S(=O)(=O)c1cccc(NC(=O)COC(=O)c2cc(=O)[nH]c(=O)[nH]2)c1", "Potency": "inactive"}
{"smiles": "CCCCn1c(N)c(N(CCOC)C(=O)c2cccc(OCc3ccccc3)c2)c(=O)[nH]c1=O", "Potency": "inactive"}
{"smiles": "CCOC(=O)C1(Cc2ccccc2C)CCCN(C(=O)c2ccc(COC)o2)C1", "note": "(stereo unspecified)", "Potency": "inactive"}
{"smiles": "CCOC(=O)C1CCN(C(=O)COc2cccc3ccccc23)CC1", "Potency": "inactive"}
{"smiles": "Cc1ccc(NC(=S)N(CCN(C)C)Cc2cccs2)cc1C", "Potency": "6.31 µM (active)"}
{"smiles": "Cc1ccc(CNC(=O)COc2ccc(S(=O)(=O)NC(C)C)cc2)cc1", "Potency": "inactive"}
{"smiles": "COc1ccc(/C=C2\\CCCC3C2=NN(C(=O)c2scnc2C)C3c2ccc(OC)cc2)cc1", "note": "(stereo unspecified)", "Potency": "1.03 µM (active)"}
{"smiles": "Cc1ccc(Oc2ccc(N)cc2)cc1", "Potency": "inactive"}
{"smiles": "Cc1ccc(-c2csc(NC(=O)Cc3cccs3)n2)cc1C", "Potency": "15.8 µM (active)"}
{"smiles": "O=C(Oc1cccc(N2C(=O)C3C4c5ccccc5C(c5ccccc54)C3C2=O)c1)c1ccco1", "note": "(stereo unspecified)", "Potency": "8.91 µM (active)"}
{"smiles": "CCCCC(CCC(=O)Nc1ccc(C(=O)OCC)cc1)C(=O)O", "note": "(stereo unspecified)", "Potency": "inactive"}
{"smiles": "Cc1cc(C(=O)N/N=C/c2ccccn2)c2ccccc2n1", "Potency": "inactive"}
{"smiles": "COc1ccc(C(=O)O/N=C(\\N)Cc2ccc(Cl)cc2Cl)cc1OC", "Potency": "20 µM (active)"}
{"smiles": "O=C(O)c1ccc(NN=CC2=C(N3CCOCC3)/C(=C/c3ccccc3)CC2)cc1", "Potency": "inactive"}
{"smiles": "CCN(CC)c1ccc(S(=O)(=O)N2CCCCC2)cc1NC(=O)C1=COCCO1", "Potency": "inactive"}
{"smiles": "Cc1ccc(OCC(=O)NNC(=S)NCc2ccccc2)cc1", "Potency": "inactive"}
{"smiles": "Cc1ccc(/C=N/NC(=O)COc2ccccc2-c2ccccc2)cc1", "Potency": "1.64 µM (active)"}
{"smiles": "Cc1cccc2cc3c(N)c(C(=O)N4CCCc5ccccc54)sc3nc12", "Potency": "2.82 µM (active)"}
{"smiles": "O=C(Nc1ncccc1O)c1ccc(S(=O)(=O)N2CCCC2)cc1", "Potency": "inactive"}
{"smiles": "O=c1[nH]c(N2CCN(Cc3ccc4c(c3)OCO4)CC2)nc2c1CCCC2", "Potency": "inactive"}
{"smiles": "Cc1ccc(NC(=S)NC(=O)c2ccc(-c3ccccc3)cc2)cc1", "Potency": "inactive"}
{"smiles": "CC(=O)/C(=N\\Nc1ccc(Cl)cc1Cl)Sc1cccc2cccnc12", "Potency": "11.2 µM (active)"}
{"smiles": "CCOc1cc(C(C(=O)NCC2CCCO2)N(C(=O)Cn2nnc3ccccc32)c2cccc(OC)c2)ccc1O", "note": "(stereo unspecified)", "Potency": "inactive"}
{"smiles": "COc1ccc(N2CCN(S(=O)(=O)c3cc4c5c(c3)C(C)C(=O)N5CCC4)CC2)cc1", "note": "(stereo unspecified)", "Potency": "inactive"}
{"smiles": "CCOc1ccc(NC(=O)CN(Cc2ccccc2)S(=O)(=O)c2ccc(Cl)cc2)cc1", "Potency": "inactive"}
{"smiles": "COc1ccc(N2CCN(CCNC(=O)Nc3cc(Cl)ccc3Cl)CC2)cc1", "Potency": "inactive"}
{"smiles": "O=C(CSC(=S)N1CCOCC1)c1cc(Br)cc(Br)c1O", "Potency": "inactive"}
{"smiles": "Cc1csc(=O)n1CC(=O)Nc1ccc(S(C)(=O)=O)cc1", "Potency": "inactive"}
{"smiles": "CN(C(=O)CSc1cccc[n+]1[O-])C1CCCCC1", "Potency": "inactive"}
{"smiles": "Cc1nnc(SCC(=O)N2c3ccccc3C(C)(c3ccc(Cl)cc3)CC2(C)C)s1", "note": "(stereo unspecified)", "Potency": "10 µM (active)"}
{"smiles": "Cc1c(C(=O)Nc2cccc(S(=O)(=O)N3CCOCC3)c2)oc2ccccc12", "Potency": "inactive"}
{"smiles": "c1ccc(CCc2ccccn2)cc1", "Potency": "inactive"}
{"smiles": "S=C(NCc1ccc(Cl)cc1)NC1CCCCC1", "Potency": "inactive"}
{"smiles": "CN(C)S(=O)(=O)c1cccc(NC(=O)COC(=O)/C=C/c2cccs2)c1", "Potency": "inactive"}
{"smiles": "CSc1ncccc1C(=O)NCC(c1ccco1)N1CCCCC1", "note": "(stereo unspecified)", "Potency": "inactive"}
{"smiles": "CC(C)(C)OC(=O)NNc1c2ccccc2nc2ccccc12", "Potency": "12.6 µM (active)"}
{"smiles": "COc1ccc(N(CC(=O)Nc2cc(OC)cc(OC)c2)S(=O)(=O)c2c(C)n[nH]c2C)cc1", "Potency": "inactive"}
{"smiles": "COc1ccc(COC(=O)N/N=C(\\C)CC(=O)Nc2ccc(Cl)cc2)cc1", "Potency": "0.141 µM (active)"}
{"smiles": "COC(=O)c1ccc(NS(=O)(=O)c2cc3c4c(c2)C(C)C(=O)N4CCC3)cc1", "note": "(stereo unspecified)", "Potency": "inactive"}
{"smiles": "CCn1cc(C(=O)NCc2ccccc2)c(=O)c2cc(S(=O)(=O)N3CCCCC3)ccc21", "Potency": "inactive"}
{"smiles": "CC(NC(=O)c1ccccc1)C(=O)OCC(=O)Nc1cccc(S(=O)(=O)N2CCCC2)c1", "note": "(stereo unspecified)", "Potency": "inactive"}
{"smiles": "O=C(c1ccccc1)N1CCN(C(=O)c2cc3nc(-c4ccccc4)cc(C(F)(F)F)n3n2)CC1", "Potency": "11.2 µM (active)"}
{"smiles": "CSc1ncc(Sc2ccccc2)c(C(=O)O)n1", "Potency": "inactive"}
{"smiles": "O=C(NCCSCc1ccccc1)c1ccc(Cl)c(S(=O)(=O)N2CCOCC2)c1", "Potency": "inactive"}
{"smiles": "CC(C)c1ccc(S(=O)(=O)N2CCN(C(=O)CN3C(=O)NC(C)(c4ccccc4)C3=O)CC2)cc1", "note": "(stereo unspecified)", "Potency": "inactive"}
{"smiles": "CCCn1nc(C(=O)OCc2nc(N)nc(Nc3ccccc3C)n2)c2ccccc2c1=O", "Potency": "inactive"}
{"smiles": "COc1ccc(/C=C2/SC(=O)N(CCCCCC(=O)Nc3ccccc3C(=O)O)C2=S)cc1", "Potency": "11.2 µM (active)"}
{"smiles": "CSCCC(NS(=O)(=O)c1ccccc1F)C(=O)N1CC=C(c2ccccc2)CC1", "note": "(stereo unspecified)", "Potency": "inactive"}
{"smiles": "Cc1ccc(C)c(OCCC(=O)OCC(=O)NC(=O)NCc2ccccc2)c1", "Potency": "inactive"}
{"smiles": "CC(=O)Nc1ccc(C(=O)/C=C/c2ccc[nH]2)cc1", "Potency": "inactive"}
{"smiles": "CCOc1cc2ccccc2cc1C(=O)Nc1ccccn1", "Potency": "inactive"}
{"smiles": "CCN(CC(=O)Nc1ccc(OC)cc1)C(=O)c1ccc(Cl)c(S(=O)(=O)N2CCCC2)c1", "Potency": "inactive"}
{"smiles": "C(=N\\Nc1ccc2ccccc2n1)/c1ccc2c(c1)OCO2", "Potency": "2.24 µM (active)"}
{"smiles": "O=C(NCC(c1ccco1)N1CCc2ccccc21)c1cccc(F)c1", "note": "(stereo unspecified)", "Potency": "inactive"}
{"smiles": "CCOC(=O)c1ccc(NC(=O)C2CCN(S(=O)(=O)c3ccc4c(c3)CCCC(=O)N4)CC2)cc1", "Potency": "inactive"}
{"smiles": "CC(Nc1nc(N2CCOCC2)nc2ccccc12)c1ccccc1", "note": "(stereo unspecified)", "Potency": "inactive"}
{"smiles": "COc1ccc(NC(=O)c2ccc3nc(C(C)C)oc3c2)cc1OC", "Potency": "inactive"}
{"smiles": "Cc1ccc(S(=O)(=O)NC(=O)Nc2nc(-c3ccc(F)c(F)c3)cs2)cc1", "Potency": "inactive"}
{"smiles": "CCCN1CCN(C(=O)CCCNC(=O)c2ccc(Cl)cc2)CC1", "Potency": "inactive"}
{"smiles": "Cc1ccc(OCC(=O)N/N=C\\c2ccco2)c(C)c1", "Potency": "inactive"}
{"smiles": "CCC(=O)c1cn(CCOc2ccccc2OC)c2ccccc12", "Potency": "inactive"}
{"smiles": "CN(C)S(=O)(=O)c1ccc(N2CCCC2)c(C(=O)Nc2ccc(Br)cc2F)c1", "Potency": "inactive"}
{"smiles": "COc1ccc(CCNCc2c(-c3ccccc3)n(C)c3ccccc23)cc1", "Potency": "8.91 µM (active)"}
{"smiles": "COc1ccc(CNC(=O)CN2C(=O)c3ccccc3S2(=O)=O)cc1", "Potency": "inactive"}
{"smiles": "COc1ccccc1C(=O)c1ccccc1C(=O)c1ccccc1", "Potency": "inactive"}
{"smiles": "COc1cc(Cl)c(C)cc1NC(=O)CN1CCCCCC1", "Potency": "inactive"}
{"smiles": "COc1ccc(OC)c(Cc2nnc(CCC(=O)NC3CCCC3)o2)c1", "Potency": "inactive"}
{"smiles": "O=C(CSc1nc2[nH]ncc2c(=O)n1-c1ccccc1)N1CCCc2ccccc21", "Potency": "inactive"}
{"smiles": "O=C(NCc1ccc(F)cc1)c1ccc2nc(N3CCCCC3)sc2c1", "Potency": "inactive"}
{"smiles": "CC(CCc1ccccc1)NC(=O)COC(=O)c1ccc(F)cc1", "note": "(stereo unspecified)", "Potency": "inactive"}
{"smiles": "CC(C)c1cc(N=O)cc(C(C)C)c1O", "Potency": "inactive"}
{"smiles": "Cc1cccc(N(C(=O)Cc2cccs2)C(C(=O)NCc2ccco2)c2ccncc2)c1", "note": "(stereo unspecified)", "Potency": "inactive"}
{"smiles": "O=C(N/N=C/c1ccc(O)c2ccccc12)c1cccnc1", "Potency": "inactive"}
{"smiles": "S=C(Nc1cccc(Br)c1)N1CCn2cccc2C1c1cccnc1", "note": "(stereo unspecified)", "Potency": "7.94 µM (active)"}
{"smiles": "Cc1cccc(Cn2c(SCCO)nc3c2c(=O)n(C)c(=O)n3C)c1", "Potency": "inactive"}
{"smiles": "COc1ccc2nc(/N=C(\\N)NC(=O)Nc3ccccc3)nc(C)c2c1", "Potency": "inactive"}
{"smiles": "O=C(Nc1ccc2c(c1)OCCO2)c1ccc(Cl)c(S(=O)(=O)N2CCCCC2)c1", "Potency": "20.6 µM (active)"}
{"smiles": "CC(Nc1ccc([N+](=O)[O-])cc1[N+](=O)[O-])c1ccccc1", "note": "(stereo unspecified)", "Potency": "inactive"}
{"smiles": "CCN1CCN(C(=O)c2ccccc2N(C)S(=O)(=O)c2ccc(C)cc2)CC1", "Potency": "inactive"}
{"smiles": "Cc1cccc(NS(=O)(=O)c2ccc(C(=O)NCC(C)(C)N3CCOCC3)cc2)c1C", "Potency": "inactive"}
{"smiles": "O=C(N/C(=C/c1ccc(Cl)cc1)C(=O)N1CCCCC1)c1ccco1", "Potency": "inactive"}
{"smiles": "NS(=O)(=O)c1ccc(NC(=O)COC(=O)C2(c3ccc(F)cc3)CCCC2)cc1", "Potency": "inactive"}
{"smiles": "C/C(=N\\NC(=O)COc1ccc(C)cc1[N+](=O)[O-])c1ccc2c(c1)OCCO2", "Potency": "inactive"}
{"smiles": "Cc1ccc(C(=O)Nc2ccc(NC(=O)c3cccs3)cc2)c(C)c1", "Potency": "inactive"}
{"smiles": "O=C(CN1CCN(c2ccccn2)CC1)N1CCc2ccccc21", "Potency": "inactive"}
{"smiles": "O=C(CSc1nc2[nH]c(=O)[nH]c(=O)c2s1)Nc1cccc(F)c1", "Potency": "inactive"}
{"smiles": "O=C(C1CC(=O)N(C2CCCC2)C1)N1CCN(c2cccc(C(F)(F)F)c2)CC1", "note": "(stereo unspecified)", "Potency": "inactive"}
{"smiles": "COC(=O)c1cc2nc(-c3ccccc3)cc(C(F)(F)F)n2n1", "Potency": "inactive"}
{"smiles": "Cc1cc(NC(=O)CCC(=O)N(CC(=O)NCC2CCCO2)c2ccccc2C)no1", "note": "(stereo unspecified)", "Potency": "inactive"}
{"smiles": "CC(=O)Nc1ccc(NC(=O)COC(=O)C2CCC(C(C)(C)C)CC2)cc1", "note": "(stereo unspecified)", "Potency": "inactive"}
{"smiles": "Cc1c(CCO)c(=O)[nH]n1C(=O)c1c(F)cccc1F", "Potency": "4.11 µM (active)"}
{"smiles": "Fc1cc(Br)ccc1NC(=S)Nc1cccnc1", "Potency": "inactive"}
{"smiles": "Cc1ccc(-c2csc(NC(=O)c3cnccn3)n2)cc1C", "Potency": "inactive"}
{"smiles": "O=C1c2ccccc2C(=O)N1CCCCCCN1C(=O)c2ccccc2C1=O", "Potency": "inactive"}
{"smiles": "CC(C)(C)NCC(O)COc1cccc2[nH]c(=O)[nH]c12", "note": "(stereo unspecified)", "Potency": "inactive"}
{"smiles": "CCNC(=O)CCc1nc(-c2ccc(C)cc2)no1", "Potency": "inactive"}
{"smiles": "CC(=O)OCC(=O)C1(O)CCC2C3CC(C)C4=CC(=O)CCC4(C)C3C(O)CC21C", "note": "(stereo unspecified)", "Potency": "inactive"}
{"smiles": "COc1cccc(-c2nc(S(=O)(=O)c3ccc(C)cc3)c(NCc3ccccc3)o2)c1", "Potency": "10 µM (active)"}
{"smiles": "CCc1cccc(CC)c1NC(=S)NCc1ccc2[nH]c(C)cc2c1", "Potency": "18.4 µM (active)"}
{"smiles": "CCS(=O)(=O)Nc1ccc(C2=NN(C(C)=O)C(c3cccs3)C2)cc1", "note": "(stereo unspecified)", "Potency": "inactive"}
{"smiles": "COC(=O)C=C[C@H]1c2ccccc2[C@@H](OC)[C@@H]1C", "Potency": "inactive"}
